From PubChem BioAssay (NCI)
Compounds without any hit were thinned out: in the full panel of roughly 79,000, 15% have a hit. Activity calls are given as the source filed them. Rule as the data show it: active = growth inhibition above about 70%; inactive = the rest.

Assays:
[1] = NCI Yeast Anticancer Drug Screen. Data for the rad52 strain (AID 147);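 also: 0% = growth of vehicle-treated control cultures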; conditions: S. cerevisiae rad52 mutant growth inhibition, stronger effect = higher value
Outline: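 Growth of repair-deficient yeast cells was compared between compound-treated and vehicle-treated cultures to give percent inhibition.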

[2] = NCI Yeast Anticancer Drug Screen. Data for the rad50EPP+ strain (AID 151);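 also: 0% = growth of vehicle-treated control cultures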; conditions: S. cerevisiae rad50 mutant strain, stronger effect = higher value
Outline: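 Measured: growth inhibition of rad50EPP+ yeast. Reference: vehicle-treated controls. Screen uses strains with defined genetic alterations in DNA damage repair or cell cycle control.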

[3] = NCI Yeast Anticancer Drug Screen. Data for the rad50 strain (AID 155);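 also: 0% = growth of vehicle-only cultures of the same strain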; conditions: S. cerevisiae rad50 strain growth inhibition, stronger effect = higher value
Outline: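 Readout: growth inhibition relative to vehicle-treated cultures. Compound exposure was carried out in a genetically defined yeast strain deficient in DNA damage repair.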

[4] = NCI Yeast Anticancer Drug Screen. Data for the mec2-1 strain (AID 157); conditions: S. cerevisiae mec2-1 strain, stronger effect = higher value
Outline: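 Compounds were applied to mec2-1 yeast cells. Their growth was then compared with that of vehicle-treated cultures to give growth inhibition.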

[5] = NCI Yeast Anticancer Drug Screen. Data for the rad14 strain (AID 159);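 also: 0% = growth of vehicle-treated control cultures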; conditions: S. cerevisiae rad14 strain growth inhibition, stronger effect = higher value
Outline: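 Growth inhibition vs vehicle controls; genetically altered yeast strain (DNA damage repair defect) treated with test compounds.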

[6] = NCI Yeast Anticancer Drug Screen. Data for the sgs1 mgt1 strain (AID 161);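 also: 0% = growth of cultures given vehicle only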; conditions: S. cerevisiae sgs1 mgt1 strain, stronger effect = higher value
Outline: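 This yeast growth screen uses a strain with defined DNA-repair lesions; compound-treated growth is compared with vehicle-treated growth.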

[7] = NCI Yeast Anticancer Drug Screen. Data for the CLN2oe strain (AID 163);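 also: 0% = growth of vehicle-only control cultures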; conditions: S. cerevisiae CLN2oe strain, stronger effect = higher value
Outline: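 Cells of an engineered yeast line with disturbed cell-cycle regulation are treated with compound. Inhibition of growth is then calculated relative to the vehicle-treated reference.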

[8] = NCI Yeast Anticancer Drug Screen. Data for the cln2 rad14 strain (AID 165);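 also: 0% = growth equal to vehicle treated cultures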; conditions: S. cerevisiae cln2 rad14 strain, stronger effect = higher value
Outline: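 Strain: cln2 rad14 yeast, altered in cell cycle control and DNA damage repair. Read-out: growth inhibition vs vehicle.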

[9] = NCI Yeast Anticancer Drug Screen. Data for the bub3 strain (AID 167); conditions: S. cerevisiae bub3 mutant strain, stronger effect = higher value
Outline: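 Readout: yeast growth inhibition, expressed relative to vehicle-only wells. The test organism is a mutant strain from a panel with lesions in DNA repair or checkpoint genes.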

[10] = NCI Yeast Anticancer Drug Screen. Data for the wt2 strain (AID 169);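 also: 0% = growth of vehicle-treated yeast cultures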; conditions: S. cerevisiae wt2 strain growth inhibition, stronger effect = higher value
Outline: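 Growth of compound-treated yeast is measured and expressed as inhibition relative to vehicle-only controls.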

[11] = NCI Yeast Anticancer Drug Screen. Data for the mlh1 strain (AID 171);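 also: 0% = growth of vehicle-treated control cultures of the same strain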; conditions: S. cerevisiae mlh1 strain growth inhibition, stronger effect = higher value
Outline: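 Test agents were incubated with yeast bearing a defined DNA damage repair or cell cycle control alteration; values are growth inhibition normalised to vehicle-treated cultures.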

[12] = NCI Yeast Anticancer Drug Screen. Data for the sgs1 strain (AID 173);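 also: 0% = growth of vehicle-only control cultures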; conditions: S. cerevisiae sgs1 mutant, stronger effect = higher value
Outline: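 Strain with an altered DNA repair or cell cycle pathway exposed to compound. Growth then measured. Value = inhibition versus vehicle control.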

[13] = NCI Yeast Anticancer Drug Screen. Data for the mlh1 rad18 strain (AID 175); conditions: S. cerevisiae mlh1 rad18 strain growth inhibition, stronger effect = higher value
Outline: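 A repair-deficient yeast strain is exposed to test compound, and growth is scored relative to vehicle-treated controls.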

[14] = NCI Yeast Anticancer Drug Screen. Data for the rad18 strain (AID 177); conditions: S. cerevisiae rad18 mutant growth inhibition, stronger effect = higher value
Outline: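 DNA-repair-defective yeast; compound treatment; growth inhibition scored against vehicle.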

[15] = at 5.0 µM (retest, dose inferred, filed as 0.5)
[16] = at 50.0 µM (retest, dose inferred, filed as 5.0)

Measured: growth inhibition

Nc1cc(F)cc2c1-c1ccc(F)cc1C2
inactive: [1]; at 1.2 µM -1% | [1]; at 3.7 µM -1% | [1]; at 11.0 µM 3% | [1]; at 33.0 µM 30% | [2]; at 1.2 µM 3% | [2]; at 3.7 µM 10% | [2]; at 11.0 µM 25% | [3]; at 1.2 µM 6% | [3]; at 3.7 µM -41% | [3]; [15] 1% | [3]; at 11.0 µM 33% | [3]; at 33.0 µM 47% | [3]; [16] 60% | [4]; at 1.2 µM -1% | [4]; at 3.7 µM 1% | [4]; [15] 2% | [4]; at 11.0 µM 2% | [4]; at 33.0 µM 23% | [4]; [16] 18% | [5]; at 1.2 µM 4% | [5]; at 3.7 µM 5% | [5]; at 11.0 µM 9% | [5]; at 33.0 µM 27% | [6]; [15] -5% | [6]; [16] 7% | [7]; at 1.2 µM -10% | [7]; at 3.7 µM -9% | [7]; at 11.0 µM -1% | [7]; at 33.0 µM 7% | [8]; [15] 0% | [8]; [16] 40% | [9]; at 1.2 µM -1% | [9]; at 3.7 µM -2% | [9]; [15] 3% | [9]; at 11.0 µM -2% | [9]; at 33.0 µM 16% | [9]; [16] 27% | [10]; at 1.2 µM -3% | [10]; at 3.7 µM 5% | [10]; at 11.0 µM -3% | [10]; at 33.0 µM 15% | [11]; at 1.2 µM -4% | [11]; at 3.7 µM -3% | [11]; at 11.0 µM -3% | [11]; at 33.0 µM 14% | [12]; at 1.2 µM -3% | [12]; at 3.7 µM 0% | [12]; at 11.0 µM 6% | [12]; at 33.0 µM 46% | [13]; [15] -1% | [13]; [16] 61% | [14]; at 1.2 µM -1% | [14]; at 3.7 µM 4% | [14]; at 11.0 µM 7% | [14]; at 33.0 µM 49%
active: [1]; at 100.0 µM 92% | [2]; at 33.0 µM 90% | [2]; at 100.0 µM 95% | [3]; at 50.0 µM 87% | [3]; at 100.0 µM 92% | [4]; at 50.0 µM 74.6% | [4]; at 100.0 µM 91% | [5]; at 100.0 µM 94% | [6]; at 50.0 µM 77% | [7]; at 100.0 µM 72% | [8]; at 50.0 µM 78.5% | [9]; at 50.0 µM 78.5% | [9]; at 100.0 µM 91% | [10]; at 100.0 µM 89% | [11]; at 100.0 µM 92% | [12]; at 100.0 µM 93% | [13]; at 50.0 µM 87.7% | [14]; at 100.0 µM 94%
